Data as given in ChEMBL document CHEMBL3988442, “University of Dundee, Small-Polar-MMV Screening Library” (2021).

What was measured:
[1] = molecular target: T1, Aspartate--tRNA(Asp/Asn) ligase (Mycobacterium tuberculosis (strain ATCC 25618 / H37Rv)) (UniProt P9WFW3); assay: Assay for Asp RNA synthetase-1 from Mycobacterium tuberculosis; assay type: functional; design: scale not given: direction of the effect not stated beside the values; conditions: 30 µM; also: in the data most compounds retested in dose-response had high values
T1 sequence (whole entry): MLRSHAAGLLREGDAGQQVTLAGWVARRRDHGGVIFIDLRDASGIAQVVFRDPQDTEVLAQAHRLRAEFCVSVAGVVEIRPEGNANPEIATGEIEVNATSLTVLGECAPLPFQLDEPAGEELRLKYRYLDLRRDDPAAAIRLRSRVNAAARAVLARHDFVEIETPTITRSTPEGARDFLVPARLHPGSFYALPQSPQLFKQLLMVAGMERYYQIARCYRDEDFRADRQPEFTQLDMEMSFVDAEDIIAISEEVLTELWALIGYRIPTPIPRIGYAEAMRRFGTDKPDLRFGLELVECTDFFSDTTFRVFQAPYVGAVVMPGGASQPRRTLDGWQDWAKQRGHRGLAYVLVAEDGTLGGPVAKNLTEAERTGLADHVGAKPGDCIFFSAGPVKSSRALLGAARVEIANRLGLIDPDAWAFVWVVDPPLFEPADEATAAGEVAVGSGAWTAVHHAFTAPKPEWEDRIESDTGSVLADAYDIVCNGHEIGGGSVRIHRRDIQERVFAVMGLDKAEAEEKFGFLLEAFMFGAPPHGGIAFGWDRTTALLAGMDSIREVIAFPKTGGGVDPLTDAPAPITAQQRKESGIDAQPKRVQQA

[2] = molecular target: Shiga toxin 2 (Escherichia coli O157:H7) (UniProt P09385+P09386); assay: E. coli 0.157:H7 Shiga Toxin SOP - stx2 screening assay; assay type: functional; design: scale not given: direction of the effect not stated beside the values; conditions: 30 µM

Row | SMILES | Percent Effect [1] | Percent Effect [2]
1 | CC(=O)N1CCC(c2ccnc(Nc3cncnc3)n2)C1 (stereo unspecified) | -0.956% | -11.8%
2 | Cn1c(Cn2cccn2)nnc1C1CCCN(c2ccncc2F)C1 (stereo unspecified) | -0.254% | -2.56%
3 | CCS(=O)(=O)N1CCO[C@H]2[C@H](OCC3CCCC3)CC[C@@H]21 | -2.82% | -8.34%
4 | CCOc1ncccc1NC(=O)c1cc(C)c(C)s1 | -2.03% | 3.75%
5 | CC(Cn1cccn1)NC(=O)Nc1ccc(F)cc1 (stereo unspecified) | 1.84% | -31.3%
6 | CC1CN(CC(=O)NC2CCCC2)CCN1c1ccc2nncn2n1 (stereo unspecified) | -3.52% | -41.8%
7 | CN1CCN(CCO)C(=O)C12CCN(Cc1ccsc1)CC2 | -3.89% | -1.74%
8 | COc1ccc(CN2CCCC3(CCN(c4ccsc4)C3=O)C2)cc1 (stereo unspecified) | 1.46% | -4.23%
9 | Cc1cnn(CCNCC(=O)NCC2(c3ccccc3)CCC2)c1 | 4.12% | 22.9%
10 | Cc1noc2ncc(C(=O)NCC3CCOC3)cc12 (stereo unspecified) | -2.88% | 16.2%
11 | CCS(=O)(=O)N1CCC2(CC1)CC(Oc1ccccn1)CO2 (stereo unspecified) | -0.51% | 0.988%
12 | CC(C)C(Sc1nnc(C2CC2)n1C1CC1)C(=O)NCc1cccnc1 (stereo unspecified) | -2.03% | -18.2%
13 | COc1c(CNC(c2ccc(F)cc2)C(C)(C)C)c(C)nn1C (stereo unspecified) | -1.59% | 40.7%
14 | CCc1ncncc1C(=O)N1CCN(Cc2c(C)noc2C)CC1 | 0.0281% | 36.8%
15 | Cc1cc(CN2CCN(c3ccc4nncn4n3)C(C)C2)no1 (stereo unspecified) | -3.98% | -29.9%
16 | Cn1ccc(C(=O)NC2CCC23CCN(C(=O)c2ccncc2)CC3)c1 (stereo unspecified) | 0.319% | -10.5%
17 | CC(C)C1CN(c2ncc(F)cn2)CCC(=O)N1Cc1ccc(F)cc1 (stereo unspecified) | 1.56% | -4.93%
18 | Cc1cc(N(C)Cc2cc(C)on2)n2nc(C)c(C)c2n1 | 1.81% | -20%
19 | CCc1nc(C2CCCN2C(=O)c2nccnc2N)no1 (stereo unspecified) | -4.3% | 8.58%
20 | CCC(C)(C)NC(=O)C1CC(=O)N(CC2CC2)C1 (stereo unspecified) | 5.42% | 28.9%
21 | O=C(NCC1CCOC1)c1csc(-c2ccco2)n1 (stereo unspecified) | 2.85% | -11.7%
22 | O=C1NCC2(CCCN(CCc3ccccc3)C2)Oc2ccccc21 (stereo unspecified) | -2.1% | -68.8%
23 | CC(C)c1noc(CCC(=O)NC(C)c2nnc3n2CCCCC3)n1 (stereo unspecified) | 0.353% | -13.7%
24 | Cc1oc(C(=O)O)cc1S(=O)(=O)Nc1ccc(Cl)c(F)c1 | 1.64% | 16.3%

Row | SMILES | Percent Effect [1] | Percent Effect [2]
25 | Cc1cc(C)n(Cc2ccc(C(=O)NCCN3CCOCC3)cc2)n1 | -4.18% | 6.83%
26 | Fc1ccccc1Cc1noc(CN2CCCC(CN3CCCC3)C2)n1 (stereo unspecified) | -0.254% | 11.5%
27 | CC(C)NC(=O)C1CN(C(=O)c2ccc(F)cc2)CC12CCOCC2 (stereo unspecified) | 0.581% | -56%
28 | CCn1cc(CN2CCCN(C(=O)CCc3ccncc3)CC2)cn1 | 0.516% | -80.5%
29 | O=C(NCCOc1ccc2c(c1)OCO2)N1CCC1 | 0.81% | -21.5%
30 | CC(NC(=O)Nc1cccnc1N1CCCC1)c1nncn1C (stereo unspecified) | -2.86% | 7.91%
31 | CCN(CC1CCCO1)C(=O)Nc1cc(OC)c(OC)cc1C (stereo unspecified) | -2.8% | -9.12%
32 | Cc1ccc(C(=O)N2CCC3(CCC(=O)N(CC(N)=O)C3)CC2)c(O)c1 | -0.585% | -12.4%
33 | c1nc2c(c(-c3ccsc3)n1)CCN(Cc1ccoc1)CC2 | 8.04% | -46%
34 | CCCNC(=O)COc1ccc(C)cn1 | -4.7% | -36.7%
35 | CC(CNC(=O)N1CCSCC1)Cc1cccs1 (stereo unspecified) | 1.56% | 6.01%
36 | COCCN1C[C@@H]2CN(Cc3cccc(F)c3)CCC[C@]2(C(=O)O)C1 | 6.95% | -10.4%
37 | Cc1nc(CN2CCc3cncnc3C2)oc1C | -1.67% | -14.4%
38 | Cc1cnc2c(S(=O)(=O)NCC3CCN(C4CC4)C3)cccc2c1 (stereo unspecified) | 3.65% | 25.5%
39 | Cn1ccc(C(=O)NCc2ccc(N3CCCC3)nc2)cc1=O | 0.0735% | -33.5%
40 | COc1cc2nc(C)n(CC(=O)NCCCN(C)C)c(=O)c2cc1OC | -0.232% | -51.4%
41 | CN(Cc1ccsc1)C(=O)Nc1ccc(S(C)(=O)=O)nc1 | -0.6% | -35.6%
42 | Cc1ccc(OCC(=O)NCC(C)C)nc1 | -3.37% | -28.9%
43 | O=C(NCCNc1ccccn1)N1CCSCC1 | -5.89% | 16.3%
44 | COCCN1C[C@@H]2CN(C(=O)[C@H]3CCCO3)C[C@@H]2C1=O | -1.41% | -16.3%
45 | Cc1cc(=O)n(CC(=O)NCC2CCCO2)c(-c2cccc(Cl)c2)n1 (stereo unspecified) | 8.05% | -13.2%
46 | CN(C)S(=O)(=O)c1ccc(CN2CCCC2CO)o1 (stereo unspecified) | -0.169% | 24%
47 | O=S(=O)(C1CC1)N1CCOCC2(CCN(c3ccccn3)C2)C1 (stereo unspecified) | 8.28% | -47.5%
48 | CC(C)CN1CCC2(CCN(C(=O)c3ccc(F)cc3)CC2)C1=O | -3.41% | -8.12%
